Screening data as filed in PubChem BioAssay.
Sampled rows, rich in hits. Any-hit rate of the full collection: about 19%.
TDP1 cell noCPT: qHTS for Inhibitors of human tyrosyl-DNA phosphodiesterase 1 (TDP1): qHTS in cells in absence of CPT; Potency, µM (top dose mostly 46.2 µM), usual class: inhibitors; hit rate 15% among 420,000; DT40 Tdp1-/- hTDP1 cells, no CPT, ATP luminescence, 48 h; also: nearly all actives have a fitted effect of over 55% in size
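Luminescent ATP content (CellTiter-Glo) served as the growth readout. Knockout chicken DT40 cells expressing human TDP1 were exposed to compounds without camptothecin for a minimum 48 hr at 37 °C.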
HT1080NT lethal: qHTS for induction of synthetic lethality in tumor cells producing 2HG: qHTS for the HT-1080-NT fibrosarcoma cell line. hit rate 1.6% among 360,000. AID 686970, 2013. HT-1080-NT fibrosarcoma viability, CellTiter-Glo ATP luminescence, 48 h. Potency, µM (series often up to 46.1 µM), hits mostly cytotoxic;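 also: NT is the 2HG producing partner of a matched IDH1 knockdown line; nearly all actives have a fitted effect of over 55% in size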
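HT-1080-NT fibrosarcoma cells (2HG-overproducing), 750 cells/well in RPMI with 5% FBS, dosed after 2 h and incubated 48 h at 37C. CellTiter-Glo luminescence normalized to DMSO and no-cell wells; concentration-response curves fitted and classed.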
HT1080 IDH1KD tx: qHTS for induction of synthetic lethality in tumor cells producing 2HG: qHTS for the HT-1080-IDH1KD cell line. HT-1080 IDH1 knockdown viability, ATP luminescence, 48 h. Potency, µM (highest dose often 46.1 µM), hits mostly cytotoxic. hit rate 2% among 360,000
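Viability of IDH1-knockdown HT-1080 fibrosarcoma cells was assessed by CellTiter-Glo after 48 h at 37 °C with titrated compound; concentration-effect curves were classified by fit quality and response size.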
DT40 TDP1 CPT: qHTS for Inhibitors of human tyrosyl-DNA phosphodiesterase 1 (TDP1): qHTS in cells in presence of CPT; AID 686979, 2013; chicken DT40 Tdp1-/-;hTDP1 cells + 20 nM CPT, ATP luminescence, 48 h; hit rate 12% among 420,000; Potency, µM (highest dose often 46.2 µM), most hits filed as inhibitors; also: nearly all actives have a fitted effect of over 55% in size
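Cell growth measured by CellTiter-Glo luminescence after a minimum 48 h, 37 C compound exposure with 20 nM CPT in Tdp1-knockout DT40 cells stably expressing hTDP1, seeded 400/well; qHTS titration format.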
IL-1B inflam inh: qHTS for Inhibitors of Inflammasome Signaling: IL-1-beta AlphaLISA Primary Screen; THP-1 LPS/ATP IL-1B secretion, AlphaLISA, 16 h; active compounds read low; hit rate 4.7% among 360,000; activity change, % at 57.5 µM; in the data active = activity change below about -50%; inconclusive = mostly about -30% to -49%
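Secreted IL-1B measured by AlphaLISA bead assay after 16 h compound exposure of THP-1 cells; compounds (final up to 57.5 uM) added 1 h before LPS (250 ng/mL) and ATP (1.25 mM) stimulation; lower signal means less secretion.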
Of the large screens only hits and unclear results are named; the others gave an inactive call. Unless noted, calls follow the shape of the dose curve; as a rule, active = well fitted curve in the direction sought with a large enough effect; inconclusive = small, poorly fitted or top-dose-only effect, or another doubt; inactive = no such curve, though single readings can be large; an effect the other way counts as inactive or inconclusive.

O=C(NCc1ccccc1CN1CCCC1)c1ccc(S(=O)(=O)Nc2ccccc2F)cc1	TDP1 cell noCPT inconclusive
CCN1CCC(O)(C#Cc2ccccc2)CC1	none
Cc1ccc(S(=O)(=O)N2CCN(c3nc(-n4ccnc4)nc4ccccc34)CC2)cc1	none (no result: IL-1B inflam inh)
Cc1ccc(-c2ccc(=O)n(CC(=O)Nc3ccc4c(c3)OCCO4)n2)cc1	none
Cc1ccc(C2=NS(=O)(=O)N(C)C(C(=O)Nc3cc(C)n(CC(=O)N4CCC(C)CC4)n3)=C2)cc1	TDP1 cell noCPT 21µM, DT40 TDP1 CPT inconclusive
COc1cccc(N2C(=O)C3CCCN3C2=S)c1 (configuration not stated)	TDP1 cell noCPT inconclusive
CCc1ccc(CNC(=O)C2CCN(S(=O)(=O)N3CCCCC3)CC2)cc1	TDP1 cell noCPT 23µM, DT40 TDP1 CPT inconclusive
Nc1nccc(SCc2ccccc2)n1	IL-1B inflam inh inconclusive
CCOC(=O)c1[nH]ncc1CN1CCCC(C(=O)c2ccc(OC)c(OC)c2)C1 (configuration not stated)	none
CC(Oc1ccccc1)C(=O)N1CCN(Cc2cc(=O)n3nc(-c4ccccc4Cl)sc3n2)CC1 (configuration not stated)	TDP1 cell noCPT inconclusive (no result: HT1080NT lethal, HT1080 IDH1KD tx, IL-1B inflam inh)
COc1ccc(C(=O)N2CCN(c3ccccn3)CC2)cc1[N+](=O)[O-]	TDP1 cell noCPT inconclusive
COc1ccc(N/C=C/C(=O)c2ccc(OC)c(OC)c2)cc1	TDP1 cell noCPT inconclusive, HT1080NT lethal inconclusive, HT1080 IDH1KD tx inconclusive
C[C@@H]1CCCCO[C@@H](CN(C)Cc2ccc(Cl)c(Cl)c2)[C@@H](C)CN([C@H](C)CO)C(=O)c2cc(NC(=O)CCC(F)(F)F)ccc2O1	TDP1 cell noCPT 10µM, HT1080NT lethal inconclusive, HT1080 IDH1KD tx inconclusive, DT40 TDP1 CPT 8.2µM
CC(C)N(C(=O)CSc1ncnc2sc(-c3ccccc3)cc12)C(C)C	TDP1 cell noCPT 15µM, DT40 TDP1 CPT inconclusive
Cc1cc(C(=O)N/N=C/c2c(C)[nH]n(-c3ccccc3)c2=O)n[nH]1	TDP1 cell noCPT inconclusive, DT40 TDP1 CPT 20.6µM
Cc1ccc(C)c2nc(Cl)c(C3NC(=O)c4ccccc4N3)cc12 (configuration not stated)	TDP1 cell noCPT 16µM, HT1080NT lethal inconclusive, HT1080 IDH1KD tx inconclusive, DT40 TDP1 CPT inconclusive
COc1ccc(C(=O)Nc2cccc(NC(=O)c3cccs3)c2)cc1OC	TDP1 cell noCPT 13µM, DT40 TDP1 CPT 14.6µM, IL-1B inflam inh inconclusive
COCCCNC(=O)C[C@@H]1C[C@@]2(C(=O)OC)CC(C)(C)CC=C2N(Cc2cccc3ccccc23)C1=O	TDP1 cell noCPT inconclusive, DT40 TDP1 CPT inconclusive
COc1ccc(C2C=C(c3ccccc3)Nc3nc(NC(=O)/C=C/c4ccccc4)nn32)cc1 (configuration not stated)	TDP1 cell noCPT 7.3µM, DT40 TDP1 CPT 9.2µM (no result: HT1080NT lethal, HT1080 IDH1KD tx, IL-1B inflam inh)
CCCCC/C=C/C1=CC(=O)C[C@H](c2ccc3c(c2)OCO3)C1	none
CC1CCN(C(=O)CSc2nc3ccccc3nc2Cc2ccccc2)CC1	TDP1 cell noCPT 10.3µM, DT40 TDP1 CPT 14.6µM (no result: HT1080NT lethal, HT1080 IDH1KD tx, IL-1B inflam inh)
CCOC(=O)/C=c1\s/c(=C\c2ccc3cc(OC)ccc3c2)c(=O)n1CC(=O)NCC1CCCO1 (configuration not stated)	TDP1 cell noCPT 6.5µM, DT40 TDP1 CPT 9.2µM
CN1C(C(=O)Nc2ccc(F)cc2F)=CC(c2ccco2)=NS1(=O)=O	DT40 TDP1 CPT inconclusive
CCCCC(=O)N/N=C(/C)C1=C(C)C(C)(C)OC1=O	none
CC(=O)c1sc(NCc2ccc(C)cc2)nc1C	none
CC(C)CN(C(=O)c1cc(Cl)nc2ccccc12)C1CCS(=O)(=O)C1 (configuration not stated)	none
COc1ccc2nc(Nc3nc(C)c(C(C)=O)s3)sc2c1	TDP1 cell noCPT 16µM, HT1080 IDH1KD tx inconclusive, DT40 TDP1 CPT inconclusive
C/C=C/c1cnc2c(c1)C(=O)N([C@H](C)CO)C[C@H](C)[C@@H](CN(C)C(=O)CN1CCOCC1)O2	none
O=c1[nH]c(-c2ccccc2)nc2sc(-c3ccccc3)cc12	TDP1 cell noCPT 6.51µM, DT40 TDP1 CPT 10.3µM
